HEK293 viab – reduces viability of HEK-293 SNCA reporter cells; HEK-293-SNCA-luc viability, GF-AFC fluorescence, 24 h; Potency, µM (series often up to 57.1 µM), hits mostly cytotoxic; actives 0.12% (n = 150,000); AID 1671193; note: nearly all actives have a fitted effect of over 30% in size
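HEK-293-SNCA-luc cells (1500/well) plated 24 h, then exposed 24 h to a dilution series; GF-AFC added 30 min at 37C, fluorescence 405/540 nm; normalised to medium-only and DMSO wells, Hill fit.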
IP6K1 inhibitor – IP6K1 kinase inhibition. IP6K1 kinase, ADP-Glo luminescence, 2 h; active compounds read low. AID 1645851. actives 0.81% (n = 140,000). activity change, % (series mostly up to about 58 µM); in the data active = activity change below about -25%
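ADP-Glo luminescence measures ADP made by human IP6K1 during a 2 h RT reaction with ATP/IP6 (mix at 1.3 mM/130 uM); top library doses 57.5 and 19.1 uM final.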
KDM5B inh – inhibitors of human KDM5B histone demethylase; Q9UGL1; KDM5B demethylase, FDH-coupled NADH fluorescence (FDH is formaldehyde dehydrogenase); Potency, µM (doses to about 57.7 µM), actives largely listed as inhibitors; actives 2.6% (n = 220,000); note: nearly all actives have a fitted effect of over 70% in size
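Measured: NADH fluorescence change, 30 min, RT. System: KDM5BΔAP 200 nM final, H3K4me3 peptide, α-KG, Fe(II), ascorbate, NAD⁺ plus FDH, pH 7.5 HEPES. Compounds: titrated, 10 min pre-incubation with enzyme.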
SNCA expr inh – inhibitors of alpha-synuclein (SNCA) gene expression; HEK-293 SNCA-luciferase knock-in, luminescence, 24 h; Potency, µM (top dose mostly 57.2 µM), most hits filed as inhibitors; actives 0.17% (n = 140,000); note: nearly all actives have a fitted effect of over 45% in size
Numbers stand for hits; ! = not confirmed by another sample. This is a sample that favours compounds with a hit; in the whole collection about 3% have one here. Unless noted, calls come from the whole dose curve; as a rule, active = well fitted curve in the direction sought with a large enough effect; inconclusive = small, poorly fitted or top-dose-only effect, or another doubt; inactive = no such curve, though single readings can be large; an effect the other way counts as inactive or inconclusive.

Results for COC(=O)C[C@@H]1CCN(C(=O)COc2ccccc2)C[C@@H]1CC1=NCCc2cc(OC)c(OC)cc21 ?
HEK293 viab: inactive; IP6K1 inhibitor: inactive; KDM5B inh: 25.1µM; SNCA expr inh: inactive

Results for CNCCN(C)C1CCCCC1 ?
KDM5B inh: inactive

What do the screens show for `C=CCNC(=O)c1ccnc2[nH]ccc12`?
HEK293 viab: inactive; IP6K1 inhibitor: inactive; KDM5B inh: 126µM; SNCA expr inh: inactive

Results for O=C(c1nc(-c2cccc(C(F)(F)F)c2)c2ccccn12)N1CCN(c2ncccn2)CC1 ?
HEK293 viab: inactive; IP6K1 inhibitor: inactive; KDM5B inh: 25µM; SNCA expr inh: inactive

How did CN1CCCC2(C1)CN(Cc1cccnc1)c1ccc(C(=O)Nc3ccccc3)cc12 (stereo not drawn) do in these assays?
HEK293 viab: inactive; IP6K1 inhibitor: inactive; KDM5B inh: inconclusive; SNCA expr inh: inactive

How did Cc1ccc2c(n1)N(C)[C@H](CO)CCN(C(=O)Nc1ccccc1)C2 do in these assays?
HEK293 viab: inactive; IP6K1 inhibitor: inactive; KDM5B inh: inactive; SNCA expr inh: inactive

Results for Cc1ccc(Nc2cc(Cl)c3nonc3c2[N+](=O)[O-])cc1 ?
KDM5B inh: inactive

How did Cc1ccc2c(C(=O)NCc3cc(F)cc(F)c3)cc(NC(=O)C(C)C)cc2n1 do in these assays?
HEK293 viab: inactive; IP6K1 inhibitor: inactive; KDM5B inh: 22µM; SNCA expr inh: inactive

How did COc1ccc(NC(=O)Nc2ccc(C)n(CC(=O)Nc3ccc(C)c(C)c3)c2=O)cc1 do in these assays?
HEK293 viab: inactive; IP6K1 inhibitor: inactive; KDM5B inh: 18µM; SNCA expr inh: inactive

Results for C#CCNC(=O)c1nc(C(C)(C)C)c2cnccn12 ?
HEK293 viab: inactive; IP6K1 inhibitor: inactive; KDM5B inh: 50.1µM; SNCA expr inh: inactive

Results for CC(C)Oc1ccc(CNC(=O)c2noc(-c3ccc[nH]c3=O)n2)cc1 ?
HEK293 viab: inactive; IP6K1 inhibitor: inactive; KDM5B inh: inactive; SNCA expr inh: inactive

How did CC(=O)NC1(C)CCN(Cc2ccc(-c3ccc4ccccc4c3)cc2)C1 (stereo not drawn) do in these assays?
HEK293 viab: inactive; IP6K1 inhibitor: inactive; KDM5B inh: inconclusive; SNCA expr inh: inconclusive

Results for O=C(COc1ccccc1)N[C@H]1[C@H](O)[C@H](O)C[C@@H]1c1ccc(N2CCOCC2)nc1 ?
HEK293 viab: inactive; IP6K1 inhibitor: inactive; KDM5B inh: 32µM; SNCA expr inh: inactive

Results for COc1nc2nc(CCc3ccccc3)n(C)c2cc1-c1ccc(CO)cc1 ?
HEK293 viab: inactive; IP6K1 inhibitor: inactive; KDM5B inh: 35µM; SNCA expr inh: inactive

Results for Cn1c(CNC(=O)c2ccc3nccn3c2)nc2cc(C(F)(F)F)ccc21 ?
HEK293 viab: inactive; IP6K1 inhibitor: inactive; KDM5B inh: 20µM; SNCA expr inh: inactive

Results for CN1CCNc2cc(-c3ccc(N4CCOCC4)cc3)ncc2C1 ?
HEK293 viab: inactive; IP6K1 inhibitor: inactive; KDM5B inh: 28µM; SNCA expr inh: inactive

Results for Oc1ccccc1CN1CCNc2cnc(Oc3ccccc3)cc2C1 ?
HEK293 viab: inactive; IP6K1 inhibitor: inactive; KDM5B inh: inconclusive; SNCA expr inh: inactive

How did Cc1cn2nc(C(=O)Nc3ccccc3)cc2c(N(C)Cc2ccccc2)n1 do in these assays?
HEK293 viab: inactive; IP6K1 inhibitor: inactive; KDM5B inh: 28.2µM; SNCA expr inh: inactive

What do the screens show for `CNC(=O)c1cc(C2CC2)nc2c1c(C1CCCN([S+](=O)([O-])c3ccccc3)C1)nn2C` (stereo not drawn)?
IP6K1 inhibitor: inactive

What do the screens show for `Cc1ccsc1C(=O)OCC(=O)c1ccccc1`?
KDM5B inh: inactive

What do the screens show for `O=C(NCc1cc2n(n1)CCCNC2)c1ccc(Cn2cnnn2)cc1`?
HEK293 viab: inactive; IP6K1 inhibitor: inactive; KDM5B inh: inactive; SNCA expr inh: inactive

Results for CN1CCCC2(C1)CN(Cc1cccnc1)c1ccc(C(=O)NCc3cccs3)cc12 (stereo not drawn) ?
HEK293 viab: inactive; IP6K1 inhibitor: inactive; KDM5B inh: inactive; SNCA expr inh: inactive

What do the screens show for `Cc1ccc(NC(=O)c2cc(=O)c3ccc(C)c(C)c3o2)cc1`?
KDM5B inh: inactive

How did C#CCNC(=O)C[C@@H]1CCN(C(=O)Nc2cccc(C(=O)OCC)c2)C[C@@H]1CC do in these assays?
HEK293 viab: inactive; IP6K1 inhibitor: inactive; KDM5B inh: 16µM; SNCA expr inh: inactive

Results for CCN(C(=O)c1cc2sc3ccccc3c2s1)c1ccccc1 ?
KDM5B inh: inactive

Results for COc1ccccc1-c1ccc(C(=O)N2C[C@@H](N(C)C)[C@H](C(C)C)C2)cc1 ?
HEK293 viab: inactive; IP6K1 inhibitor: inactive; KDM5B inh: 28µM; SNCA expr inh: inactive

Results for O=C1CN(C(=O)CCC(=O)N2CCc3c(nc4cc(-c5ccccc5)[nH]n4c3=O)C2)c2ccccc2N1 ?
HEK293 viab: inactive; IP6K1 inhibitor: inactive; KDM5B inh: 28µM; SNCA expr inh: inactive

Results for Cc1ccc(NS(=O)(=O)c2ccc3[nH]c4c(c3c2)CCCCCC4)cc1Cl ?
HEK293 viab: inactive; IP6K1 inhibitor: inactive; KDM5B inh: inconclusive; SNCA expr inh: inactive

Results for CCC(=O)Nc1cc(C(=O)NCC(C)C)c2ccc(C)nc2c1 ?
HEK293 viab: inactive; IP6K1 inhibitor: inactive; KDM5B inh: 22µM; SNCA expr inh: inactive

Results for Cn1ccc2c(C(=O)NCc3cccnc3)nc(-c3ccncc3)cc21 ?
HEK293 viab: inactive; IP6K1 inhibitor: inactive; KDM5B inh: inactive; SNCA expr inh: inactive

Results for O=C(c1cc[nH]c(=O)c1)N1CC(F)(F)C[C@H]1c1nc(C2CC2)no1 ?
HEK293 viab: inactive; IP6K1 inhibitor: inactive; KDM5B inh: 28µM; SNCA expr inh: inactive

What do the screens show for `CCCn1cc(C(=O)NCC2COc3cc(OC)ccc3C2)c(C)n1` (stereo not drawn)?
HEK293 viab: inactive; IP6K1 inhibitor: inactive; KDM5B inh: inactive; SNCA expr inh: inconclusive

Results for Cn1nnnc1C1CCCN(C(=O)C2CCCC2)C1 (stereo not drawn) ?
HEK293 viab: inactive; IP6K1 inhibitor: inactive; KDM5B inh: 28µM; SNCA expr inh: inactive

What do the screens show for `c1cc(-c2cc(-c3ccncc3)c3cncn3c2)c2[nH]ccc2c1`?
HEK293 viab: inactive; IP6K1 inhibitor: inactive; KDM5B inh: inactive; SNCA expr inh: inconclusive

How did CN(C)c1ccc(-c2nnc([C@H]3CCN(Cc4ccccn4)C3)o2)cc1 do in these assays?
HEK293 viab: inactive; IP6K1 inhibitor: inactive; KDM5B inh: 35.5µM; SNCA expr inh: inactive

What do the screens show for `COCCNC(=S)NCCN(Cc1ccccc1)C(=S)NCCOC`?
KDM5B inh: inactive

How did O=C(CSc1cn(Cc2ccc(F)cc2)c2ccccc12)N1CCCc2ccccc21 do in these assays?
KDM5B inh: inactive

Results for COc1ccc(-c2nn(-c3ccc(F)cc3)c(OC(C)=O)c2-c2ccc(NC(C)=O)cc2)cc1OC ?
HEK293 viab: inactive; IP6K1 inhibitor: inactive; KDM5B inh: 20µM; SNCA expr inh: inactive

What do the screens show for `O=C(Nc1cccnc1)c1cnc2c(c1)N(Cc1ccccc1)CCC2`?
HEK293 viab: inactive; IP6K1 inhibitor: inactive; KDM5B inh: 35µM; SNCA expr inh: inactive

Screens as filed in PubChem.
